# PubChem BioAssay (NCATS)
# “And” between values parts separate entries of the source, which are not always exact repeats. Identical values can stand only once. Results filed as inconclusive are left out. A call without a number means that no potency is given here. The source made the active and inactive calls. Unless noted, calls come from the whole dose curve; as a rule, active = well fitted curve in the direction sought with a large enough effect; inconclusive = small, poorly fitted or top-dose-only effect, or another doubt; inactive = no such curve, though single readings can be large; an effect the other way counts as inactive or inconclusive.
# Legend:
# [1] = molecular target: Vitamin D3 receptor (Homo sapiens) (UniProt P11473); assay: qHTS assay for small molecule antagonists of vitamin D receptor signaling (AID 588541; calls by dose curve;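 note: receptor activated by calcitriol during compound treatment; series mostly up to about 77 µM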)
# Procedure, shortened: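 VDR-UAS-bla HEK293T cells (2000/well, 2% charcoal-stripped FBS) were treated with titrated compounds plus 1-alpha,25-dihydroxyvitamin D3 (50 nM or 3 nM final) for 16 h at 37 C. CCF4 beta-lactamase fluorescence was read; Hill fits gave IC50.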
# [2] = molecular target: Vitamin D3 receptor (Homo sapiens) (UniProt P11473); assay: qHTS assay for small molecule agonists of vitamin D receptor signaling (AID 588543; calls by dose curve)
# Procedure, shortened: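 Agonist-mode beta-lactamase reporter: HEK293T VDR-UAS-bla cells in charcoal-stripped 2% FBS, compound series 16 h 37 C, CCF4 2 h RT. EC50 from Hill fit, scaled against DMSO and 50 nM calcitriol control.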
# [3] = molecular target: Thyroid hormone receptor beta (Homo sapiens) (UniProt P10828); assay: qHTS assay for small molecule agonists of thyroid hormone receptor beta signaling (AID 588545; calls by dose curve)
# Procedure, shortened: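 TR-UAS-bla-GripTite HEK 293 cells in medium with 2% charcoal/dextran FBS, 0.1 mM NEAA and 1 mM sodium pyruvate were treated with titrated compounds for 18 hrs at 37 C. Beta-lactamase reporter was read with CCF4 dye (ex 405, em 460/530 nm); EC50 from Hill fits.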
# [4] = qHTS assay for small molecule antagonists of retinoid X receptor alpha signaling (AID 588546; active = well fitted inhibition curve with a large enough effect in the signal ratio, with a control signal flat, not every such curve was filed as active; the % refers to the signal ratio;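 note: cells stimulated with 9-cis-retinoic acid as agonist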); details: HEK293T RXRa-UAS-bla, beta-lactamase ratio, antagonist mode; measured here: W530 green channel, cytotoxicity proxy
# Procedure, shortened: (§1)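 Beta-lactamase reporter inhibition, read as CCF4 fluorescence ratio (ex 405, em 460/530 nm) after 2 h at RT. HEK293T UAS-bla cells, 2500/well, were stimulated with 9-cis-RA at 500 or 100 nM final alongside test compound for 18 h at 37 C.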
# [5] = molecular target: Retinoic acid receptor RXR-alpha (Homo sapiens) (UniProt P19793); assay: as above; details: HEK293T RXRa-UAS-bla, beta-lactamase ratio, antagonist mode
# Procedure, shortened: as §1
# [6] = molecular target: Voltage-gated inwardly rectifying potassium channel KCNH2 (Homo sapiens) (UniProt Q12809); assay: qHTS Assay for Small Molecule Inhibitors of the Human hERG Channel Activity (AID 588834);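 note: top concentration of the series differs between compounds; lower thallium flux fluorescence means stronger hERG block; nearly all actives have a fitted effect of over 50% in size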
# Procedure, shortened: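 Kinetic FDSS fluorescence; U2OS + hERG BacMam (~100 virus particles/cell); FluxOR Tl+ flux; ~10 min cpd; AC50 (Hill).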
# [7] = qHTS assay for small molecule disruptors of the mitochondrial membrane potential - 1 hr assay (AID 651754; calls by dose curve; note: nearly all actives have a fitted effect of over 35% in size)
# Procedure, shortened: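 HepG2 cells, attached overnight at 37C, were exposed to compound or DMSO vehicle for 1 hr at 37C, 5% CO2, then stained with Mito-MPS dye for 30 min. Red aggregate versus green monomer fluorescence reports membrane potential.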
# [8] = molecular target: Tumor necrosis factor (Homo sapiens) (UniProt P01375); assay: qHTS assay to identify small molecules that stimulate Tumor Necrosis Factor-alpha (TNF-alpha) secretion (AID 651757; active = well fitted curve in the direction sought with a large enough effect in the signal ratio; the % refers to the signal ratio)
# Procedure, shortened: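 THP-1 cells were exposed to compounds for 17 hrs at 37 C, after which secreted TNF-alpha was measured by homogeneous HTRF (TR-FRET) using cryptate- and XL665-labeled anti-TNF-alpha antibodies, read after 3 hr at room temperature.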
# [9] = qHTS assay for environmental chemicals that activate the Aryl hydrocarbon Receptor (AhR) signaling pathway (AID 651777); details: 1A2-DRE human hepatoma cells, luciferase, 24 h; activation: stronger effect = higher value; note: nearly all actives have a fitted effect of over 15% in size
# Procedure, shortened: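 1A2-DRE human hepatoma reporter line; 1,200 cells/well; cmpd or DMSO 24 h, 37 C/5% CO2; One-Glo 30 min RT; luciferase lum.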
# [10] = molecular target: Peroxisome proliferator-activated receptor alpha (Homo sapiens) (UniProt Q07869); assay: qHTS assay for small molecule agonists of the peroxisome proliferator-activated receptor alpha (PPARalpha) signaling pathway (AID 651778); details: PathHunter PPARalpha complementation, chemiluminescence, 6 h; stronger effect = higher value
# Procedure, shortened: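 Cells plated at 2,000/well and held overnight at 37 C, 5% CO2, then compound added by pin tool for 6 hr; after PathHunter detection reagent and 60 min at room temperature, chemiluminescence from enzyme complementation was read.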
# [11] = molecular target: Nuclear receptor ROR-gamma (Homo sapiens) (UniProt P51449); assay: qHTS assay for small molecule antagonists of the retinoid-related orphan receptor gamma (ROR-gamma) signaling pathway (AID 651802); note: series mostly up to about 92 µM; nearly all actives have a fitted effect of over 60% in size
# Procedure, shortened: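 CHO cells carrying TET-inducible ROR-gamma and an ROR response element–luciferase reporter were exposed to compound, then induced with doxycycline. After 16hr at 37C, luminescence was read; lower signal indicates antagonism.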
# [12] = qHTS assay for small molecule agonists of the antioxidant response element (ARE) signaling pathway measured by Nrf2-dependant transcriptional activity (AID 720636; active = well fitted curve in the direction sought with a large enough effect in the repeat runs; an effect the other way counts as inactive or inconclusive;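 note: HepG2 cells with an ARE-driven luciferase reporter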)
# Procedure, shortened: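 Cells: ARE-luc HepG2 with Nrf2-responsive luciferase. Medium contained 1% dialyzed FBS. Compound exposure lasted 16 hr at 37 C and 5% CO2, followed by ONE-Glo luciferase detection.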
# [13] = qHTS assay for small molecule antagonists of the retinoid-related orphan receptor gamma (ROR-gamma) signaling pathway - cell viability counter screen (AID 720652; active = well fitted curve in the direction sought with a large enough effect in the repeat runs; an effect the other way counts as inactive or inconclusive;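 note: series mostly up to about 92 µM; compound exposure lasted 16 hr before ATP read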)
# Procedure, shortened: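 Counter screen in CHO cells carrying TET-inducible ROR-gamma and an ROR response element-luciferase reporter; cells plated 5 hr, compound pinned, doxycycline added, then 16 hr at 37 C. Viability read as intracellular ATP by CellTiter-Glo luminescence.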
# [14] = qHTS assay for small molecule agonists of the antioxidant response element (ARE) signaling pathway measured by Nrf2-dependant transcriptional activity - cell viability counter screen (AID 720653; active = well fitted curve in the direction sought with a large enough effect in the repeat runs; an effect the other way counts as inactive or inconclusive); details: ARE-bla HepG2 viability, CellTiter-Glo ATP luminescence, 16 h; stronger effect = lower value
# Procedure, shortened: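 ARE-bla HepG2 cells (2,000/well) rested 5 hrs at 37C/5% CO2, then exposed to compounds in DMSO for 16 hrs. Viability was read in the same wells as intracellular ATP by luminescence, 30 min at room temperature after reagent addition.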
# [15] = qHTS assay for cell viability of HEK293 cells (AID 743288); details: ATP luminescence (CellTiter-Glo), 18 h; max response: stronger effect = lower value; note: nearly all actives have a fitted effect of over 50% in size
# Procedure, shortened: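 Total intracellular ATP, measured with a luciferase-coupled reagent, indicates the number of viable HEK293 cells. Exposure to test chemicals lasts 18 h at 37 C in 1,536-well format at 2,000 cells/well.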
# [16] = qHTS assay for cell viability of the p53RE-bla HCT-116 cell line (AID 743292); note: potency is the fitted concentration of half-maximal effect; nearly all actives have a fitted effect of over 55% in size
# Procedure, shortened: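 HCT-116 p53RE-bla cells seeded 4,000/well; 5 h at 37 C; compound (DMSO) added; 16 h at 37 C; CellTiter-Glo added, 30 min RT; luminescence read.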
# [17] = molecular target: Rap guanine nucleotide exchange factor 3 (Homo sapiens) (UniProt O95398); assay: Confirmatory qHTS for agonist of cAMP-regulated guanine nucleotide exchange factor 3 (EPAC1) (AID 1645881);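 note: EPAC1 catalysed release of BODIPY-GDP from Rap1B seen as fluorescence loss; nearly all actives have a fitted effect of over 75% in size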
# [18] = molecular target: Rap guanine nucleotide exchange factor 4 (Homo sapiens) (UniProt Q8WZA2); assay: Confirmatory qHTS for agonist of cAMP-regulated guanine nucleotide exchange factor 4 (EPAC2) (AID 1645884);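 note: nucleotide exchange releases bodipy-GDP from Rap1 and this lowers its fluorescence; nearly all actives have a fitted effect of over 65% in size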
# [19] = molecular target: Rap guanine nucleotide exchange factor 4 (Homo sapiens) (UniProt Q8WZA2); assay: Confirmatory qHTS for antagonist of cAMP-regulated guanine nucleotide exchange factor 4 (EPAC2) (AID 1645885); note: potency is the fitted concentration of half-maximal effect; nearly all actives have a fitted effect of over 25% in size
# [20] = molecular target: Rap guanine nucleotide exchange factor 3 (Homo sapiens) (UniProt O95398); assay: Counterscreen qHTS for antagonist of cAMP-regulated guanine nucleotide exchange factor 3 (EPAC1) (AID 1645888);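 note: fluorescence loss as bound BODIPY-GDP is released from Rap1B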
# Procedure, shortened: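 Measured: fluorescence of BODIPY-GDP bound to Rap1B, which falls as exchange proceeds. Conditions include 50 uM competing GDP, 5 and 30 min reads, and a later cAMP challenge for antagonist detection.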
# [21] = molecular target: Nuclear receptor subfamily 1 group I member 2 (Rattus norvegicus) (UniProt Q9R1A7); assay: qHTS assay for small molecule activators of the rat pregnane X receptor (rPXR) signaling pathway (AID 651751; call rule not given here); details: rPXR reporter cells, luciferase (One-Glo), 24 h
# [22] = qHTS assay for small molecule activators of the human pregnane X receptor (PXR) signaling pathway (AID 720659; call rule not given here)
# Sequence of Vitamin D3 receptor (Homo sapiens) (P11473 whole entry, looked up): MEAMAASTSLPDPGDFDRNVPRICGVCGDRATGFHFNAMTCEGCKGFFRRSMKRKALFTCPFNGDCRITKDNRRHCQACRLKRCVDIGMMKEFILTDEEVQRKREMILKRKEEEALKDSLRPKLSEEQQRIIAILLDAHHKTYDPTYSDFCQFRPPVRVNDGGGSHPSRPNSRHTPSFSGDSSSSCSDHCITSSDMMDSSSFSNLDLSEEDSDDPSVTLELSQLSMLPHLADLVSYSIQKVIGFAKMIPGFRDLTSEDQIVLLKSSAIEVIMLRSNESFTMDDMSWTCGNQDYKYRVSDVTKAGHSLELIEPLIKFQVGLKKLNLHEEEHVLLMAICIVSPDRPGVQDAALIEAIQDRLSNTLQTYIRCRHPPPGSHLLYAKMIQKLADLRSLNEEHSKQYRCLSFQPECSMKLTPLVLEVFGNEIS
# Sequence of Nuclear receptor subfamily 1 group I member 2 (Rattus norvegicus) (Q9R1A7 whole entry, looked up): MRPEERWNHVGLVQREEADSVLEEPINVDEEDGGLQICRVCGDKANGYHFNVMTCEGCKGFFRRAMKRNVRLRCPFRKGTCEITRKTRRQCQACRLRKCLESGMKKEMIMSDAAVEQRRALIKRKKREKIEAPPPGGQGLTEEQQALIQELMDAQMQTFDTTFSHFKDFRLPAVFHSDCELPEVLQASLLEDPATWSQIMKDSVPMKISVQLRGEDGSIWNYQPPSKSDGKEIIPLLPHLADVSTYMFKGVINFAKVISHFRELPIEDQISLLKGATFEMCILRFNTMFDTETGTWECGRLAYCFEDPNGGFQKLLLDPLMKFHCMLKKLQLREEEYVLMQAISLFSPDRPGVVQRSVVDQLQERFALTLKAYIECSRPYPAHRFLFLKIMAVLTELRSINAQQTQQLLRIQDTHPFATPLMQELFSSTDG
# Sequence of Rap guanine nucleotide exchange factor 3 (Homo sapiens) (O95398 whole entry, looked up): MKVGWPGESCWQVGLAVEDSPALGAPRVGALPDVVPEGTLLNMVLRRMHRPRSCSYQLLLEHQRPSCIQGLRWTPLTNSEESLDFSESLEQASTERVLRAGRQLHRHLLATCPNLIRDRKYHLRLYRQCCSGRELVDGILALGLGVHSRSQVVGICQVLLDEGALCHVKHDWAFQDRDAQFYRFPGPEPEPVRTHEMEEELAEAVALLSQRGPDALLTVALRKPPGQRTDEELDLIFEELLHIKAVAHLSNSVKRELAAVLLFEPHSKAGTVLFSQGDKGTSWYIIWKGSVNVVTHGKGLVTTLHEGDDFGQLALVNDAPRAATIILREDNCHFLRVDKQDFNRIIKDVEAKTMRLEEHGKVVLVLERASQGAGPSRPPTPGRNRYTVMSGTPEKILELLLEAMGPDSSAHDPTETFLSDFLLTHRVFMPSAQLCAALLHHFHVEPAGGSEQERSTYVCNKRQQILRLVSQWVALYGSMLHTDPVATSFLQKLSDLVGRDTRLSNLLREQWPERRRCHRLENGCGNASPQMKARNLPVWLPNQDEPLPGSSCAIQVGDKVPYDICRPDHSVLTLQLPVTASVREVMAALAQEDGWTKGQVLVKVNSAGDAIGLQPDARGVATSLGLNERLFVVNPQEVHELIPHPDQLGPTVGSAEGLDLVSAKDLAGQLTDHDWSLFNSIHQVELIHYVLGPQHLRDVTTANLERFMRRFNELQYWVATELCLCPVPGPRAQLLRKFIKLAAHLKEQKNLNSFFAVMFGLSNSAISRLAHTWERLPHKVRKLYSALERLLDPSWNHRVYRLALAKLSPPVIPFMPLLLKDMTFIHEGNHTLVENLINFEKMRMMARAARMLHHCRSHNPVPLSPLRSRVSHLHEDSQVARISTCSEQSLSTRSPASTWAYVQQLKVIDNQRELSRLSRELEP
# Sequence of Rap guanine nucleotide exchange factor 4 (Homo sapiens) (Q8WZA2 whole entry, looked up): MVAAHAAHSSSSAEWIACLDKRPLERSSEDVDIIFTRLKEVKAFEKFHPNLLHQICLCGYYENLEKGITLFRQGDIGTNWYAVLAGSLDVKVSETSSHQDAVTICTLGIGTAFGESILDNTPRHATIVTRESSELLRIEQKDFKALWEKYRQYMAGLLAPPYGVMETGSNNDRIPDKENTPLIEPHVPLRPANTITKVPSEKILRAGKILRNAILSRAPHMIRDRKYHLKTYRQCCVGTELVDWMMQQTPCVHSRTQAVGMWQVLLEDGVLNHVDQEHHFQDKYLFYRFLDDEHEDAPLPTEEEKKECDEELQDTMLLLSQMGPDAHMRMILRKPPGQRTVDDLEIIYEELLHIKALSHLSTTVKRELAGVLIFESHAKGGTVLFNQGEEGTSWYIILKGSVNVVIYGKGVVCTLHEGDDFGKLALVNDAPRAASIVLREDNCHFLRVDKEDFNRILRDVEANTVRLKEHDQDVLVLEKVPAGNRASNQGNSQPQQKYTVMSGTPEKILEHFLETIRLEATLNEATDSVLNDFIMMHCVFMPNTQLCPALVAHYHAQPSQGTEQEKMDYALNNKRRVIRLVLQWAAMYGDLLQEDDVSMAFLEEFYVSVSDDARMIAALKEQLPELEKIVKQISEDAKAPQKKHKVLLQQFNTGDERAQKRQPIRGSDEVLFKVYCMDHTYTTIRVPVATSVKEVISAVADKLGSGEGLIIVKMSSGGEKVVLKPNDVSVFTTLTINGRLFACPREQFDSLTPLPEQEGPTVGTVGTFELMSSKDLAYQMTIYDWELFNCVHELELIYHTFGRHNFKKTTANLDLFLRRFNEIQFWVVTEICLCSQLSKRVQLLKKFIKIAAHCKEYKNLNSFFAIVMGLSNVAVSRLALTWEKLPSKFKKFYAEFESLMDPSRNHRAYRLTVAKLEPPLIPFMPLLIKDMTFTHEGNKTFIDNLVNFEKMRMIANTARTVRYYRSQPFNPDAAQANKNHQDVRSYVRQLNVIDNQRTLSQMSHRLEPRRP
# Sequence of Peroxisome proliferator-activated receptor alpha (Homo sapiens) (Q07869 whole entry, looked up): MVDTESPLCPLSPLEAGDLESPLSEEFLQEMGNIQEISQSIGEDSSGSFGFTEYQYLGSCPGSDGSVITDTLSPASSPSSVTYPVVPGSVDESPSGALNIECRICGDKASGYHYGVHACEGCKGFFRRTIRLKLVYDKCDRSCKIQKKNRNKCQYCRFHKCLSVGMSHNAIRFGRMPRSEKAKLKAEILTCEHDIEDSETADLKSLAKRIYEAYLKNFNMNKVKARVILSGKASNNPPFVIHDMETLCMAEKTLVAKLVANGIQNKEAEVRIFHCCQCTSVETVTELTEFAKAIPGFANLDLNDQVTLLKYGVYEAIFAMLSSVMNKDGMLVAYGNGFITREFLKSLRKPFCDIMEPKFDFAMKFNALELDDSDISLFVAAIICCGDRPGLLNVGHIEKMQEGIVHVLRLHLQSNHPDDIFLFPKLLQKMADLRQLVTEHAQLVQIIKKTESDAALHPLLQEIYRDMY
# Sequence of Tumor necrosis factor (Homo sapiens) (P01375 whole entry, looked up): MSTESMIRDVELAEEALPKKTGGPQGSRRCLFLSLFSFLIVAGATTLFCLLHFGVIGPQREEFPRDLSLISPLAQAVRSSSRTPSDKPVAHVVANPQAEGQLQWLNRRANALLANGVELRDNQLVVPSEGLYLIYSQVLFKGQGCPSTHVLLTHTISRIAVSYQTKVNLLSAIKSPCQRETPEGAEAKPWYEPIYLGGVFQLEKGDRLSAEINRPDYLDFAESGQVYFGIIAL
# Sequence of Thyroid hormone receptor beta (Homo sapiens) (P10828 whole entry, looked up): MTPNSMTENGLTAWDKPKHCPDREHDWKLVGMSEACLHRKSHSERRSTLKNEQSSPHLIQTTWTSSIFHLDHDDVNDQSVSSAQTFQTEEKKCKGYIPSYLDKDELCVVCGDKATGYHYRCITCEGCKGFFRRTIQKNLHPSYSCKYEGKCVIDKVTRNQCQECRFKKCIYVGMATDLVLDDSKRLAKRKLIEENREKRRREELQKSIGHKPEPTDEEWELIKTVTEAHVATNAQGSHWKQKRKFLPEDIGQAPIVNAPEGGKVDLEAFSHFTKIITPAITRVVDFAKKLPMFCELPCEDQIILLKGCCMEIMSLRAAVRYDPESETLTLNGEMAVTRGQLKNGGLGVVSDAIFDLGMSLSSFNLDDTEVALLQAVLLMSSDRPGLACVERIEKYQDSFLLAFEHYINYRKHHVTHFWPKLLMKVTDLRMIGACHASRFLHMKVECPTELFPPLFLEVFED
# Sequence of Nuclear receptor ROR-gamma (Homo sapiens) (P51449 whole entry, looked up): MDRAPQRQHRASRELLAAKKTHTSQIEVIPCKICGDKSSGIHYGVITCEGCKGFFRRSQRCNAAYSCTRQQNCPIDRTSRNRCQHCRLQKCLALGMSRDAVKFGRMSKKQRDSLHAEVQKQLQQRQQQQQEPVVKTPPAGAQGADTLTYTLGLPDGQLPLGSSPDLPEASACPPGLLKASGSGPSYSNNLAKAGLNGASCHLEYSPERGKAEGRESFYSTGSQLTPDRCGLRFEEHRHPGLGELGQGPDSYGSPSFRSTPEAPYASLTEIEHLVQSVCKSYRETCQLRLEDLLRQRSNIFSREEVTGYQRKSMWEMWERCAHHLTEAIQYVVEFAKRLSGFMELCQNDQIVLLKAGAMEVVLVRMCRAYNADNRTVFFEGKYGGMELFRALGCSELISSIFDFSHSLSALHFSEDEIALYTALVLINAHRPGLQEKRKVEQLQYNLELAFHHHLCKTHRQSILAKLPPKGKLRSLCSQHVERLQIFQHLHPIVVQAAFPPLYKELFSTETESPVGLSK
# Sequence of Retinoic acid receptor RXR-alpha (Homo sapiens) (P19793 whole entry, looked up): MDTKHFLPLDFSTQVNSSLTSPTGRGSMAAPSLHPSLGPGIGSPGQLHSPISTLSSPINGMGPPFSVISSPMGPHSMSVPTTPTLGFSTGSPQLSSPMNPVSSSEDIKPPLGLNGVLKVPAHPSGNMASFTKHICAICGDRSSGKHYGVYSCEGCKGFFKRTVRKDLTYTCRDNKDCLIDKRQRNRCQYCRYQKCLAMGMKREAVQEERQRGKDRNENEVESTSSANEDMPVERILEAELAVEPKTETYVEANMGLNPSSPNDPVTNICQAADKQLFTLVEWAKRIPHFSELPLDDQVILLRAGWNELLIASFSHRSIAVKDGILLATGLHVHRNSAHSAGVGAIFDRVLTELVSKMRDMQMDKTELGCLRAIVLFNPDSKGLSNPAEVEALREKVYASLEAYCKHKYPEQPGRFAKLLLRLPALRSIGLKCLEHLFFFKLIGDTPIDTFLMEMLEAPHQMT
structure (smiles),measurement,setting,value
Clc1cc(Cl)c(-c2cc(Cl)c(Cl)cc2Cl)cc1Cl,outcome,[1],inactive
same,outcome,[2],inactive
same,outcome,[3],inactive
same,max response,[4],9.9%
same,max response,[5],12.5% (inactive)
same,Potency,[6],inactive
same,Potency,[7],inactive
same,outcome,[8],inactive
same,activation,[9],-0.0322% (inactive) and 0.521% (inactive)
same,max response,[10],-1.16% (inactive) and 9.79% (inactive)
same,Potency,[11],inactive
same,outcome,[12],inactive
same,Potency,[13],inactive
same,max response,[14],-2.79% (inactive) and -2.97% (inactive)
same,max response,[15],-28.5% (inactive) and -15.8% (inactive)
same,Potency,[16],44.7 µM (active)
same,Potency,[17],inactive
same,Potency,[18],inactive
same,Potency,[19],4.78 µM (active)
same,outcome,[20],inactive
same,max response,[21],2.83% (inactive) and 5.76% (inactive)
same,outcome,[22],inactive
